Compounds without any hit were thinned out: in the full panel of roughly 83,000, 20% have a hit.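 Values shown are percent growth following 48 h exposure of cells in 96-well plates to a single concentration of compound; below 10 was considered active.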 Values without a mark were called inactive. The source made the active and inactive calls.
tested on: MDA-MB-468 breast; test: NCI-60 one-dose screen, 48 h (100 = growth as untreated, 0 = no growth, -100 = all killed); conditions: 10 µM unless noted

First: COc1ccc(C(=O)c2cc(OC)c(OC)c(OC)c2)cc1/C=C/C(=O)c1ccc(F)cc1
Second: COc1cc(C(=O)N2N=C(c3ccc(S(C)(=O)=O)cc3)CC2c2ccco2)cc(OC)c1OC (stereo not given)
The growth of the first is higher: 90.4% for the first, 36.7% for the second.

Going from O=C(CSc1nnc(-c2ccc3nc(-c4ccccc4)[nH]c3c2)o1)Nc1ccc(C(=O)/C=C/c2ccccc2)cc1 to Cc1nc(-c2cc3ccccc3oc2=O)ccc1C(=O)/C=C/c1ccccn1, the growth falls from 112% to 60.5%.

Compared with C=C(C=O)[C@@H]1CC[C@]2(C(=O)O)CC[C@]3(C)C(CC[C@@H]4[C@@](C)(CCC#N)[C@H](C(=C)C=O)CC[C@]43C)[C@@H]12 (stereo not given in full), CON1C(=O)CC[C@]2(C)[C@H]3CC[C@@H]4C([C@@]5(C)CCC(=O)O5)CC[C@@]4(C)[C@]3(C)CC[C@H]2C1(C)C (stereo not given in full) is higher in growth: 79.8% for the first, 94.4% for the second.

First: CC(C)c1ccc(C(=O)OC(=O)c2ccc(C(C)C)cc2)cc1
Second: COc1ccc(/C=C(/C(=O)c2ccc(Cl)cc2)C(=O)C(F)(F)F)cc1
The growth of the first is higher: 110% for the first, 99.7% for the second.

First: O=C(c1c[nH]c(=O)c(-c2ccccc2)c1)c1ccccc1O
Second: CCOC(=O)C1=C(C)N=C2Sc3ccccc3N2C1c1ccccc1 (stereo not given)
The growth of the first is higher: 80.8% for the first, 74.8% for the second.

Compared with COC(=O)C(Cc1ccccc1)NC(=O)NC(=O)NC(=O)CI (stereo not given), CC(=O)C1=C(C)NC(NNC(N)=S)=NC1c1ccccc1 (stereo not given) is higher in growth: 82.8% for the first, 100% for the second.

Going from Cc1ccc(S(=O)(=O)NCCCNc2nccc(-c3c(-c4cccc(F)c4)nc4occn34)n2)cc1 to COc1ccc(-c2nc3sccn3c2-c2nc3c([nH]2)C(=O)c2ccccc2C3=O)cc1, the growth rises from 55.6% to 95%.

Compared with CCCCCCCCCCCCCCCCCC1=NC(C)(CO)CO1 (stereo not given), CC(CCCC(=O)O)c1ccoc1 (stereo not given) is higher in growth: 82% for the first, 119% for the second.

First: O=C(Nc1ccccc1)Nc1ccc(Nc2ncnc3sc4c(c23)CCCC4)cc1
Second: O=C(c1nn(-c2ccccc2)c2c1CC(NCc1ccc(F)cc1)CC2)N1CCCCC1 (stereo not given)
The growth of the first is lower: 96.9% for the first, 97% for the second.

First: COc1ccc(Nc2cc(C)nc(N3CCN(c4ccnc5cc(Cl)ccc45)CC3)n2)cc1
Second: COc1ccc2c(c1)C(=O)/C(=C/c1ccccn1)CC2
The growth of the first is lower: 21.7% for the first, 40.4% for the second.

Compared with COC(=O)C1CC(=O)N(C(=O)Nc2ccc(Cl)cc2Cl)C1 (stereo not given), Cc1nc2c(c(=O)[nH]1)OCN(Cc1ccccc1)C2 is higher in growth: 97.8% for the first, 108% for the second.

Going from CCn1c2ccccc2c2ccc(C(C)=O)cc21 to CCC(c1ccccc1)C(CC)c1ccc(O)c(O)c1 (stereo not given), the growth falls from 104% to 90.9%.

Going from C#CCN1C(=O)/C(=c2\sc3n(c2=O)NC2C(N=3)N(CC)C(=O)N2CC)c2ccccc21 (stereo not given) to O=C1Nc2ccccc2/C1=N/N=C/c1ccc(OC2OC(CO)C(O)C(O)C2O)cc1 (stereo not given), the growth rises from 10.8% to 112%.

First: Clc1ccc(/C=C2\CCCC3=C2N=C2SC=NN2C3c2ccc(Cl)cc2)cc1 (stereo not given)
Second: O=C(NCC(c1ccsc1)N1CCCCCC1)c1ccc(C(F)(F)F)cc1 (stereo not given)
The growth of the first is lower: 90.4% for the first, 95.3% for the second.

For COc1cc(NC(=O)NCc2ccco2)ccc1-c1ccc(NC(=O)NCc2ccco2)cc1OC, the growth was 16.8%.

In the case of NC1=Nc2cc(OCCCCN3Cc4ccccc4C3)c(OCC3CC3)cc2C12CCCC2, the growth is reported as 7.97% (active).
For Cc1cc2c(-c3nc4ccccn4c3N)c(O)c(O)cc2c(O)c1-c1c(C)cc2c(-c3nc4ccccn4c3N)c(O)c(O)cc2c1O, the growth was -2.1% (active).
With CNC(=O)c1cc(Oc2ccc3nc(NC(=O)Nc4cc(C(F)(F)F)cc(C(F)(F)F)c4)sc3c2)ccn1 the growth was -31.1% (active).
With CC#Cc1nc(Nc2cc(C)[nH]n2)c2ccccc2n1 the growth was 1.44% [100 µM] (active).
With NC(CSSCC(N)C(=O)O)C(=O)O (stereo not given) the growth was -17% (active).
In the case of ClC(Cl)c1nc(-c2ccco2)n2nc(-c3ccccc3)cc2n1, the growth is reported as -54.2% (active).
In the case of O=C1N[C@@H]2[C@@H](O)[C@@H](O)[C@H](O)C[C@H]2c2cc3c(c(O)c21)OCCO3, the growth is reported as -27.2% (active).
CN1CCN(Cc2ccc(NC(=O)c3cncc(C#Cc4cnc5ccc(NCCO)nn45)c3)cc2C(F)(F)F)CC1 was tested, and the growth was -55.5% (active).
O=c1oc2ccc(F)cc2c(=O)n1-c1ccc(Br)cc1F was tested, and the growth was 0.698% (active).
With Cc1ccc(-n2c(-c3cc4c([nH]c5ccccc54)c(-c4cccc(O)c4)n3)n[nH]c2=S)cc1 the growth was -32.3% (active).
For Cc1c2c(cc[n+]1Cc1ccccc1)c1ccc(OCc3ccccc3)cc1n2Cc1ccccc1, the growth was -42.3% (active).
